Measured values reported in the supplement of paper PMC6555819.

tested on: PPARg:RXRa DBDmut IVT, anti-RXR (DBD mutation: RXRa K156A/R161A, NR concentration 270 nM, RXRa partner concentration 90 nM); test: PBM binding z-score (relative to random genomic background probes); higher = stronger binding; sequences stand for … in GC…GCGATTGACAGCGTAGAATGAAGG
Outline: (§1)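 Antibodies against each partner of ligand-free nuclear receptor dimers (one per run) detected binding on custom Agilent 4×180K protein-binding microarrays after 1 h incubation. The double-stranded probes had 34-nt variable regions carrying direct-repeat seeds, single-nucleotide variants, half-site ablations and random human genomic background sequences. Binding z-scores, from regression-normalized fluorescence, use the random background probes as reference.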

| Sequence | PBM binding z-score |
| --- | --- |
| CCTTACGGGTCACTCCAGGTTATAGCATCGGAGT | 2.98 |
| TTGCCTAGGTCATGGGCCAGTATACCACGCGAAC | 1.44 |
| TCTTGTAGATCAATGGTTAAGAAAGCCGAAGCCT | 1.89 |
| CCGACTGGGGCATAAGGTTACCCTAAGCCAGCCC | 2.4 |
| CCTTACTGGTCACTCCAGGTTATAGCATCGGAGT | 0.949 |
| ATCTCTAGGTCACCAAGTTCAGTGAATGCCGAAC | 7.23 |
| AGAACGAGGGCAATGAGTTGTTAGCACGGGTGGC | 3.51 |
| GCTGCTACGTCAGGTTGGTCAGCTAACGGGTACG | -0.264 |
| TAGCCTAGGTCAGACCGGGCCAGTATACGCTATA | 0.42 |
| CCGAGTAGGTTATGGGGCACTCAGGCAACGGTGA | 3.14 |
| GCTTACGGGTCAAAGGTGATAGCATGAATAGAAT | 5.42 |
| CCTACTGGGCCAAACAGGTCATTGATGCCGATAA | 4.31 |
| ATATGTAGGTTATGGGGTCATTCAGTTTGCGCAT | 7.59 |
| ATCGAAAGGTCGTGAGGTTAGTATACAGAAAGGC | 0.453 |
| GCGACTGGGGCAAAGCAGGTTTCCATAAGGTTGG | 4.2 |
| CCTACTAGGCCAAAAAGGTCATTGATGCCGATAA | 5.03 |
| GCTGCTAGGTCAACTGTTGGTCAGCTAAAGCTCG | 5.26 |
| AGAACGAGGGCACGTTGAGTTGATAGCAGAGTAG | 3.79 |
| CGTCCAGGGTCAAAGGTCAGTGAAGAGATGACGG | 2.45 |
| ATCACTAGGTAAAAGTTCAGTGAATCCCGAGGAT | 3.38 |

| Sequence | PBM binding z-score |
| --- | --- |
| CCAGATAGGTGAGAAGGTAACTCAGCCTCGATTA | 2.53 |
| ACTATTAGTTAACTTAGGGCAACCGATACGACGC | 0.0765 |
| AGTCAAAGTTAACTAGGTAACGTAAGATTCAGCT | 3.88 |
| TCTTGTAGATCAAGCAGGTTAAGACAGCCTGAGT | 1.59 |
| GCTAGTTGGTAAGTAAAAGGTCACACACCGGTCG | 0.354 |
| CGAACTAGGTCATTGACAGGACAGTGAGTAGTAA | 8.17 |
| TCTTGTAGATCAATAGAGGTCAAGAAAGTGCGCT | 1.9 |
| ACTAACAGGCCAAGTTTGGGTCACTCAAACAAAG | 0.131 |
| TCTATTAGTTGAAGGGCAAACGACGAGTCCGTTT | 2.81 |
| GCTAGGTGGTCAGTAAAAGGTCACACACCGGTCG | 0.659 |
| ATCTCTAGGTAACAAGTACAGTGAAAGAGAGGAC | 2.78 |
| ATCTCTAGGTAAAAGCTCAGTGAATCCCGAGGAT | 2.43 |
| TTACCAAGGTGCAGGTCGTTGATCCCTCTGTAGA | -0.00827 |
| AGACTGAGGTTATACGTAGATCAGGGAAGAAAGT | 0.425 |
| CAAACTAGGTCAGAGGTCAAAGTCGAGCCAACCA | 8.29 |
| GCGCGGAGGACAAGGTCAGAGCTTTGTCCGTAGA | -0.241 |
| TCTCGGAGGACACGAAAGGTCAGGGCTCGACATC | 1.91 |
| TATGCAGGGTCAAAGGCCAGAGTACGAATGTCGA | 1.27 |
| CCTAATGGGCCAAGGTCATTGATCAGTCAAAGCA | 2.35 |
| AGAACGAGGGCACGCGGAGTTGATAGCAGAGTAG | 4.28 |

tested on: PPARg:RXRa IVT, anti-PPARg (NR concentration 270 nM, RXRa partner concentration 90 nM); test: as above
Outline: as §1

| Sequence | PBM binding z-score |
| --- | --- |
| CCTTACGGGTCACTCCAGGTTATAGCATCGGAGT | 3.86 |
| TTGCCTAGGTCATGGGCCAGTATACCACGCGAAC | 3.33 |
| TCTTGTAGATCAATGGTTAAGAAAGCCGAAGCCT | 0.567 |
| CCGACTGGGGCATAAGGTTACCCTAAGCCAGCCC | 2.69 |
| CCTTACTGGTCACTCCAGGTTATAGCATCGGAGT | 1.07 |
| ATCTCTAGGTCACCAAGTTCAGTGAATGCCGAAC | 7.06 |
| AGAACGAGGGCAATGAGTTGTTAGCACGGGTGGC | 2.66 |
| GCTGCTACGTCAGGTTGGTCAGCTAACGGGTACG | -0.651 |
| TAGCCTAGGTCAGACCGGGCCAGTATACGCTATA | 1.13 |
| CCGAGTAGGTTATGGGGCACTCAGGCAACGGTGA | 3.7 |
| GCTTACGGGTCAAAGGTGATAGCATGAATAGAAT | 5.3 |
| CCTACTGGGCCAAACAGGTCATTGATGCCGATAA | 3.92 |
| ATATGTAGGTTATGGGGTCATTCAGTTTGCGCAT | 7.35 |
| ATCGAAAGGTCGTGAGGTTAGTATACAGAAAGGC | 2.21 |
| GCGACTGGGGCAAAGCAGGTTTCCATAAGGTTGG | 3.02 |
| CCTACTAGGCCAAAAAGGTCATTGATGCCGATAA | 4.58 |
| GCTGCTAGGTCAACTGTTGGTCAGCTAAAGCTCG | 4.32 |
| AGAACGAGGGCACGTTGAGTTGATAGCAGAGTAG | 3.75 |
| CGTCCAGGGTCAAAGGTCAGTGAAGAGATGACGG | 5.28 |
| ATCACTAGGTAAAAGTTCAGTGAATCCCGAGGAT | 4.52 |

| Sequence | PBM binding z-score |
| --- | --- |
| CCAGATAGGTGAGAAGGTAACTCAGCCTCGATTA | 1.72 |
| ACTATTAGTTAACTTAGGGCAACCGATACGACGC | 0.837 |
| AGTCAAAGTTAACTAGGTAACGTAAGATTCAGCT | 4.72 |
| TCTTGTAGATCAAGCAGGTTAAGACAGCCTGAGT | 0.85 |
| GCTAGTTGGTAAGTAAAAGGTCACACACCGGTCG | 3.04 |
| CGAACTAGGTCATTGACAGGACAGTGAGTAGTAA | 8.32 |
| TCTTGTAGATCAATAGAGGTCAAGAAAGTGCGCT | 2.9 |
| ACTAACAGGCCAAGTTTGGGTCACTCAAACAAAG | 0.999 |
| TCTATTAGTTGAAGGGCAAACGACGAGTCCGTTT | 0.694 |
| GCTAGGTGGTCAGTAAAAGGTCACACACCGGTCG | 2.52 |
| ATCTCTAGGTAACAAGTACAGTGAAAGAGAGGAC | 2.91 |
| ATCTCTAGGTAAAAGCTCAGTGAATCCCGAGGAT | 1.66 |
| TTACCAAGGTGCAGGTCGTTGATCCCTCTGTAGA | 0.492 |
| AGACTGAGGTTATACGTAGATCAGGGAAGAAAGT | 0.435 |
| CAAACTAGGTCAGAGGTCAAAGTCGAGCCAACCA | 8.85 |
| GCGCGGAGGACAAGGTCAGAGCTTTGTCCGTAGA | 0.514 |
| TCTCGGAGGACACGAAAGGTCAGGGCTCGACATC | 1.97 |
| TATGCAGGGTCAAAGGCCAGAGTACGAATGTCGA | 3.92 |
| CCTAATGGGCCAAGGTCATTGATCAGTCAAAGCA | 2.59 |
| AGAACGAGGGCACGCGGAGTTGATAGCAGAGTAG | 4.01 |
